The target of assay [1] is Tyrosine-protein kinase CSK (Homo sapiens) (UniProt P41240). Particulars: at 1 µM.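 Note: each value is an averaged inhibition reading.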
The target of assay [2] is T1, Discoidin domain-containing receptor 2 (Homo sapiens) (UniProt Q16832).
T1 sequence (whole entry): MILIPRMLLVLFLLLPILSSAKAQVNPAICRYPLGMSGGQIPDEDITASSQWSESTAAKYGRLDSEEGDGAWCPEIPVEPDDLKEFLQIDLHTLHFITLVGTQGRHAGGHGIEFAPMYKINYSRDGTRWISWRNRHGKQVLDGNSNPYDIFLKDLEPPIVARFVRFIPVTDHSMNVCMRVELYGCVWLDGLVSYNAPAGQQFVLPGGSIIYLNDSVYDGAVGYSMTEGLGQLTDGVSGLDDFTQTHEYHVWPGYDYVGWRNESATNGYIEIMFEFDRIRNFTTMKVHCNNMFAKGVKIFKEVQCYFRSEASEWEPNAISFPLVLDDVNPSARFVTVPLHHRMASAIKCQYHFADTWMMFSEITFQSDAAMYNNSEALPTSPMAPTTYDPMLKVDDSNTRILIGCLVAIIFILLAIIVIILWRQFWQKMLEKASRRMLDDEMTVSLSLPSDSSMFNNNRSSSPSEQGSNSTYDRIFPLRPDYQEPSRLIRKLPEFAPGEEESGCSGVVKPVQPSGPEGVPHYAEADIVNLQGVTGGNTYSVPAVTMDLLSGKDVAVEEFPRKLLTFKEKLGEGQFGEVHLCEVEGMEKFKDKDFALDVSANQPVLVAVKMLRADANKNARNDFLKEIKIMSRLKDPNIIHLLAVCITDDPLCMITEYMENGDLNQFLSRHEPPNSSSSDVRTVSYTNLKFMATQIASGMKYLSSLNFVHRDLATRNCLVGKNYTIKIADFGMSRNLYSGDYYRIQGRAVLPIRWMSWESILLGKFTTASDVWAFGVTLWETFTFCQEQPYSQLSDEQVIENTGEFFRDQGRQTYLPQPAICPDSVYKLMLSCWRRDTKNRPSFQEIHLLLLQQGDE
Conditions: at 0.1 µM.

Assay [3] has as its target T1, Discoidin domain-containing receptor 2 (Homo sapiens). Particulars: at 1 µM.
For assay [4], the target named is Epidermal growth factor receptor (Homo sapiens) (UniProt P00533). Particulars: at 0.1 µM.
Assay [5] has the same target. Particulars: at 1 µM.
The test system of assay [6] is Epidermal growth factor receptor (Homo sapiens), P00533 [L858R]. Particulars: at 0.1 µM.
The test system is the same in assay [7]. Particulars: at 1 µM.
For assay [8], the system named is Epidermal growth factor receptor (Homo sapiens), P00533 [L861Q]. Particulars: at 0.1 µM.
The test system is the same in assay [9]. Particulars: at 1 µM.
The subject of assay [10] is Epidermal growth factor receptor (Homo sapiens), P00533 [T790M]. Conditions: at 0.1 µM.
Assay [11] has the same test system. Particulars: at 1 µM.
Assay [12] relates to Epidermal growth factor receptor (Homo sapiens), P00533 [L858R,T790M]. Particulars: at 0.1 µM.
The test system is the same in assay [13]. Particulars: at 1 µM.
Assay [14] concerns the target Ephrin type-A receptor 2 (Homo sapiens) (UniProt P29317). Conditions: at 0.1 µM.
Assay [15] shares this target. Conditions: at 1 µM.
Assay [16] concerns the target T2, Ephrin type-A receptor 3 (Homo sapiens) (UniProt P29320).
T2 sequence (whole entry): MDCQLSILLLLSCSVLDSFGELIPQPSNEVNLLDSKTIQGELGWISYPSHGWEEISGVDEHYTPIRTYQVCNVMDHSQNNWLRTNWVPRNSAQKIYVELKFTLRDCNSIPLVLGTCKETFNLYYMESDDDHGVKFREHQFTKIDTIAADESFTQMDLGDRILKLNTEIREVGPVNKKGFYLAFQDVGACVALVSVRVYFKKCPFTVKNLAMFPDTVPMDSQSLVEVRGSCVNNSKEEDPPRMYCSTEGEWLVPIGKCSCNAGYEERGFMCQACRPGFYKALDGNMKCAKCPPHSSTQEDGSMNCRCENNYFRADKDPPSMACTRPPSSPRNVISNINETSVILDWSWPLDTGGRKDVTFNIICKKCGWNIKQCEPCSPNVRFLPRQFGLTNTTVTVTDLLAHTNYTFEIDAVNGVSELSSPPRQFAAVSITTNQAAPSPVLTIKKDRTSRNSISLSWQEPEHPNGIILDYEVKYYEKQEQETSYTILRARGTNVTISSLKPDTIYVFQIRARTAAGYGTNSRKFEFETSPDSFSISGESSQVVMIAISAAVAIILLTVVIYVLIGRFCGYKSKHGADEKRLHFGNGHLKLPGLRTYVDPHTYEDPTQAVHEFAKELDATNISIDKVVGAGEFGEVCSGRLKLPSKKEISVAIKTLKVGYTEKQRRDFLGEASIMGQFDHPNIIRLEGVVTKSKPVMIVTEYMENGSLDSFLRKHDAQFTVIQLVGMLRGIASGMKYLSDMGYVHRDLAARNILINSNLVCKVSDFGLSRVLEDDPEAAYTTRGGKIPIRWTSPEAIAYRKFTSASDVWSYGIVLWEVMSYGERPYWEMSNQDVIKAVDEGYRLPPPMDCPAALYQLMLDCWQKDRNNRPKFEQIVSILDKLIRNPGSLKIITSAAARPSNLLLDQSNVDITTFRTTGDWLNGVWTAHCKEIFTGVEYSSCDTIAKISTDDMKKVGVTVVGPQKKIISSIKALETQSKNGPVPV
Conditions: at 0.1 µM.

In assay [17] the target is T2, Ephrin type-A receptor 3 (Homo sapiens). Particulars: at 1 µM.
In assay [18] the target is Ephrin type-A receptor 4 (Homo sapiens) (UniProt P54764). Particulars: at 0.1 µM.
Assay [19] shares this target. Conditions: at 1 µM.
Assay [20] deals with T3, Ephrin type-B receptor 2 (Homo sapiens) (UniProt P29323).
T3 sequence (whole entry): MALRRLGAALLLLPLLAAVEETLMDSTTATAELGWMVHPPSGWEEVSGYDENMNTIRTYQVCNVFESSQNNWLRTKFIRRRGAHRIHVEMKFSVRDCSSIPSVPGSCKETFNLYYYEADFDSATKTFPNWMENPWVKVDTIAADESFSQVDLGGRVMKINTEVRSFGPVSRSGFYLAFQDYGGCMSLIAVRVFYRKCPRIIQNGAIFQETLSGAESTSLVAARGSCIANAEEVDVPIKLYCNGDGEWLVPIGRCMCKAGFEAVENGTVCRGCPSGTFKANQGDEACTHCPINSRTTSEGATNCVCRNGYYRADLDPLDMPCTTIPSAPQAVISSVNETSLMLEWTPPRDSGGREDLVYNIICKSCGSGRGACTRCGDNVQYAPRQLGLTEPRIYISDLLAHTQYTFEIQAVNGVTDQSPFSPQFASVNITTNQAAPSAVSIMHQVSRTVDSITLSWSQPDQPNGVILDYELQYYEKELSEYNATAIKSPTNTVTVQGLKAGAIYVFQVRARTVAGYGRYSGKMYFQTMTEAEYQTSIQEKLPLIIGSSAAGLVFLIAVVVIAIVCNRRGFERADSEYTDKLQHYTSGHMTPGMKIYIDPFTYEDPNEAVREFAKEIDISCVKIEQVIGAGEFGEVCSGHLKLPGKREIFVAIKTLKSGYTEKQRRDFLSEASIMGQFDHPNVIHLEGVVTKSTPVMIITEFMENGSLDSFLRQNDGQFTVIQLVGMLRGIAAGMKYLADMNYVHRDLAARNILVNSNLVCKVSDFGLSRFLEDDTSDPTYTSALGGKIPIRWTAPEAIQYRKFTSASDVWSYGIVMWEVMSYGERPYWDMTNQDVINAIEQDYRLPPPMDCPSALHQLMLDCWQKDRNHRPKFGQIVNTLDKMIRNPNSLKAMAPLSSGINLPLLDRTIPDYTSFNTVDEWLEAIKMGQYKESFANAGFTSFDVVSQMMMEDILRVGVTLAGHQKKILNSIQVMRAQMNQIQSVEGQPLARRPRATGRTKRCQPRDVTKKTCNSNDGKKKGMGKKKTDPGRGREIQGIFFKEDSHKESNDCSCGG
Particulars: at 0.1 µM.

The results in this text go back to ChEMBL document CHEMBL1961873, “Compounds: GSK PKIS; Assays: Nanosyn kinase panel” (2012).

Values joined by “and” are separate entries in the source; they are usually repeats but may differ in a detail not shown here. Identical values can stand only once.

Epidermal growth factor receptor (Homo sapiens), sequence (P00533 whole entry): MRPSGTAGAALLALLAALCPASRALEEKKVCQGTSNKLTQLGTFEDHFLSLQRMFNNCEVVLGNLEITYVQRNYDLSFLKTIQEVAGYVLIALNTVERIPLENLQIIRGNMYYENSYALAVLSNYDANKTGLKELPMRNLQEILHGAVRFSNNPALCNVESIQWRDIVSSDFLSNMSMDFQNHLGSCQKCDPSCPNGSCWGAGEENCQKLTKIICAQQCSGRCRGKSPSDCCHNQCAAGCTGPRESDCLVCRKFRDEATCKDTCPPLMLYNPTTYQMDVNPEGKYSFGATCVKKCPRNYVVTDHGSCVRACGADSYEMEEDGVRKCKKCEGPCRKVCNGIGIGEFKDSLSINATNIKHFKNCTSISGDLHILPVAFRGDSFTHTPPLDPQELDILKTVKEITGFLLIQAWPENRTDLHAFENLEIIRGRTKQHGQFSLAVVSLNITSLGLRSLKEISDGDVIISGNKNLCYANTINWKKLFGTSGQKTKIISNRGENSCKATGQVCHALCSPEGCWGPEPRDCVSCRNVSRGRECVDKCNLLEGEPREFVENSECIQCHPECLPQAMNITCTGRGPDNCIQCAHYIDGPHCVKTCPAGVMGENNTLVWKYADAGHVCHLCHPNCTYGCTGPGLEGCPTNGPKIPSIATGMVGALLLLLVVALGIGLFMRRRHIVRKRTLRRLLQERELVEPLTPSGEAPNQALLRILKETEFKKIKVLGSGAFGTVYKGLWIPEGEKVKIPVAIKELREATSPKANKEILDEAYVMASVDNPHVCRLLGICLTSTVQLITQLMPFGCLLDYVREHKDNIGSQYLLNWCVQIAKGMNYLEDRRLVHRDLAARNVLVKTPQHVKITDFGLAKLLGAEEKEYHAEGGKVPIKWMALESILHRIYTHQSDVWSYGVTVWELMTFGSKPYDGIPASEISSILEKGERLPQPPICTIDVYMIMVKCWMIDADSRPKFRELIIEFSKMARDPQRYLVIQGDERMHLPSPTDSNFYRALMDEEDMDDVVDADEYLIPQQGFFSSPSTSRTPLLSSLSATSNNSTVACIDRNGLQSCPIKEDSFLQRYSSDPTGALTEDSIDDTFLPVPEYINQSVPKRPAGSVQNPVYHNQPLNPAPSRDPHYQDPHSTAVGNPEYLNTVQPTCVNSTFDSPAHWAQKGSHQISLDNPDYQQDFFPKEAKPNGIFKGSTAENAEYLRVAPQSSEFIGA
Epidermal growth factor receptor (Homo sapiens), P00533 [L858R], sequence (P00533 whole entry L858R): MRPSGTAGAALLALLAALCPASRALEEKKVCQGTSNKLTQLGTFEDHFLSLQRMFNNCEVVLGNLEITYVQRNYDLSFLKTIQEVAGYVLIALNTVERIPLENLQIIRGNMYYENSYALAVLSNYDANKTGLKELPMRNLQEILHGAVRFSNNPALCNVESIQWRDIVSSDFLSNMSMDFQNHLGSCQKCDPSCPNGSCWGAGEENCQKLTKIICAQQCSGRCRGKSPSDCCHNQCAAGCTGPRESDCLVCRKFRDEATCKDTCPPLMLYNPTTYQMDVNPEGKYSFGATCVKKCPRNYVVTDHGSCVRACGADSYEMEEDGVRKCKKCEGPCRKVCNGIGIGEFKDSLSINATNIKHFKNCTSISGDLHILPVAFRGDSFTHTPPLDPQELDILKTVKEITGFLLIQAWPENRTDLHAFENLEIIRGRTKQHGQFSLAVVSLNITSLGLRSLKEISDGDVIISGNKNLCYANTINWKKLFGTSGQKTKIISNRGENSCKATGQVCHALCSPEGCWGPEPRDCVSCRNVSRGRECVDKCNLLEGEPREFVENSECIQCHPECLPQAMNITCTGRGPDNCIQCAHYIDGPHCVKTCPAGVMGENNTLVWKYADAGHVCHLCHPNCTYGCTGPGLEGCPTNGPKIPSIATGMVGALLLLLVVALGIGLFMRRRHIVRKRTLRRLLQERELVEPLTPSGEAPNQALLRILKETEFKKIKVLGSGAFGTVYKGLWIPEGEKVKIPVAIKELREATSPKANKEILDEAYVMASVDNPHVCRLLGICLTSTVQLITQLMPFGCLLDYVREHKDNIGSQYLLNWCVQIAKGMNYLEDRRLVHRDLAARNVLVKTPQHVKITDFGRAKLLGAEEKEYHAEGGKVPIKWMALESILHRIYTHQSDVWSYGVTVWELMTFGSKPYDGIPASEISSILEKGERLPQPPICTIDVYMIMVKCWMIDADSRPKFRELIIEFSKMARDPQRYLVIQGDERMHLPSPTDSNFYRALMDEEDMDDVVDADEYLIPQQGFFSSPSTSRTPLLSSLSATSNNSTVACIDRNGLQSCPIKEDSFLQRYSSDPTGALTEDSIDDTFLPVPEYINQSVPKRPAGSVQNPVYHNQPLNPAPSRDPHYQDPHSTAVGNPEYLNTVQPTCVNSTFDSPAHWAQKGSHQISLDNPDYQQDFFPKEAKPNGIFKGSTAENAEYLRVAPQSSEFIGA
Epidermal growth factor receptor (Homo sapiens), P00533 [L861Q], sequence (P00533 whole entry L861Q): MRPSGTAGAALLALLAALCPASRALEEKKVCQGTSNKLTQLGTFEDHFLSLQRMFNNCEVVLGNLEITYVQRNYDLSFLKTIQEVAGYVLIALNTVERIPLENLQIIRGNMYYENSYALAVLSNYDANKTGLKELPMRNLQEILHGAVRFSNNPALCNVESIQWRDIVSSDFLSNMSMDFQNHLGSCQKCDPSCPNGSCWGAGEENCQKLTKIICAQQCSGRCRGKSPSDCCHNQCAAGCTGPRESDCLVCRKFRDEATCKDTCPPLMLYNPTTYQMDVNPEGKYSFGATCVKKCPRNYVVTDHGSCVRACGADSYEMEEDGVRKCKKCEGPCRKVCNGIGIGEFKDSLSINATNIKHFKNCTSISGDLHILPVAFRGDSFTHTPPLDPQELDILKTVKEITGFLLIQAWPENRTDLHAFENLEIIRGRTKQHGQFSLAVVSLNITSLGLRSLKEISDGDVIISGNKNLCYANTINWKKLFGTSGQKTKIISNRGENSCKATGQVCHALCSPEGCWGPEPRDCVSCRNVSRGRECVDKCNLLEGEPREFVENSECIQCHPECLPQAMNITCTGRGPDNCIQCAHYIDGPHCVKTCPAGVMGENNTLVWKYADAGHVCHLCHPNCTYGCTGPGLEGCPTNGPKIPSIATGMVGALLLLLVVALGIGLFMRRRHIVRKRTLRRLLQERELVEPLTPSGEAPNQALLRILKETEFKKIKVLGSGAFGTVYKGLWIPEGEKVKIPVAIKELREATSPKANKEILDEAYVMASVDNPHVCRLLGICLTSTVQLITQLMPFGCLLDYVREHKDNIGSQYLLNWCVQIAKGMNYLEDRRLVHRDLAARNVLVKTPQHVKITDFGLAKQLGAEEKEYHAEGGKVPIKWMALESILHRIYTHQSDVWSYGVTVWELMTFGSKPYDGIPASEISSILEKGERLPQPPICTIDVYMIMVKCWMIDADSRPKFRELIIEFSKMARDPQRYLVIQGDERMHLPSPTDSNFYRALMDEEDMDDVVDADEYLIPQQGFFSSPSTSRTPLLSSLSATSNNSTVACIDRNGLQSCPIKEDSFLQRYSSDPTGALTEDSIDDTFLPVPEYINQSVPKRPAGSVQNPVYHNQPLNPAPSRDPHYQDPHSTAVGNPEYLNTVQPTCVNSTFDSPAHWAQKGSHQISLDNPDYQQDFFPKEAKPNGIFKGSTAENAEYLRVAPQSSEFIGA
Epidermal growth factor receptor (Homo sapiens), P00533 [L858R,T790M], sequence (P00533 whole entry T790M/L858R, looked up): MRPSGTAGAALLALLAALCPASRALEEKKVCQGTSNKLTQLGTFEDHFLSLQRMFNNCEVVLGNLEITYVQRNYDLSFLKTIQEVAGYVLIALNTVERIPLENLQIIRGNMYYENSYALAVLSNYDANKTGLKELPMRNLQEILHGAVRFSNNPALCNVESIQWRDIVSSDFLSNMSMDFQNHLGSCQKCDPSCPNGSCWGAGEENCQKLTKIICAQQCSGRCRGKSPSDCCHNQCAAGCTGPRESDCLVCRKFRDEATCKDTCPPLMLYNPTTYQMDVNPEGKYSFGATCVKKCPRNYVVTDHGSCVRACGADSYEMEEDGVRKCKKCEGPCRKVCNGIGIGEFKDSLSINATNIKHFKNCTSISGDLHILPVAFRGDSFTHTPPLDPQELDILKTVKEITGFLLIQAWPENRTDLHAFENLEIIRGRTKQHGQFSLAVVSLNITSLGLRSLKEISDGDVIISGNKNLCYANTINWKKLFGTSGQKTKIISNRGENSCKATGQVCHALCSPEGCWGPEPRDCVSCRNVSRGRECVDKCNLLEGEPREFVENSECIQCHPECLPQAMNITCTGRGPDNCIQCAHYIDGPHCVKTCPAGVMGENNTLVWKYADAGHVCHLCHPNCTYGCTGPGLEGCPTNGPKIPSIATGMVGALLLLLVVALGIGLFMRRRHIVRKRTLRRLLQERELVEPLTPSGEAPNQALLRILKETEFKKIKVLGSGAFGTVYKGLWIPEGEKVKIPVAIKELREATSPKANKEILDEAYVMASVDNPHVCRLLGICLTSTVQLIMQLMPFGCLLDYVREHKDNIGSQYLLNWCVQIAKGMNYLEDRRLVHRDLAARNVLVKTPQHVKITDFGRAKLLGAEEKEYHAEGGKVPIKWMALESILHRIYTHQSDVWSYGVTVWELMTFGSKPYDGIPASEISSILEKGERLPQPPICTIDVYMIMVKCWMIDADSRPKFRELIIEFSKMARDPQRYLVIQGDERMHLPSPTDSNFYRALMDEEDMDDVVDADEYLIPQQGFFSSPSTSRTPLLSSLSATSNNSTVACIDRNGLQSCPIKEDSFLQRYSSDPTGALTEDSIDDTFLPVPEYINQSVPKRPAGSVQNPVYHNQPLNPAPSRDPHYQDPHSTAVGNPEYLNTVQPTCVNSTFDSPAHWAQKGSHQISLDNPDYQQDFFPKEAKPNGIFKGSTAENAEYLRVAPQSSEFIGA

Take `Cc1cc(O)cc(C)c1/C=C/c1cncc(C(N)=O)c1`: the inhibition in assay [1] amounted to 25.5%; in assay [2] it was 2.69%; in [3], 9.65%; in [4], 6.97%; in assay [5] it was 11.2%; in assay [6] it was 3.98%. Further, the inhibition stood at 18.9% in [7]; 3.84% in assay [8]; 5.76% in [9]; 1.27% in assay [10]; 1.53% in [11]; 0.06% in assay [12]. Besides, the inhibition in assay [13] came out at 1.88%; in assay [14], 8.68%; in assay [15] it was 47.2%; in assay [16] it was 5.13%; in assay [17] it was 19.5%; in [18], 18.6%. Further, the inhibition was 69.2% in assay [19] and 16.3% in [20].

Turning to `Nc1ncnc2occ(-c3ccc(NC(=O)Nc4cc(C(F)(F)F)ccc4F)cc3)c12`, the inhibition in assay [1] was 41% and 18.6%; in assay [2] it was 46.1% and 33.6%; in assay [3], 80% and 79.7%; in assay [4] it was 1.05% and 12.5%; in assay [5], 5.41% and 15.6%; in [6], 2.23% and 3.14%. In addition, the inhibition in [7] is 1.42% and 3.22%; in [8] it was 3.11% and 1.25%; in [9] it was 1.69% and 1.44%; in assay [10], 1.74% and 0.3%; in assay [11], -0.24% and 0.54%; in assay [12], 0.74% and 1.93%. Also, the inhibition in [13] is 0.23% and -1.52%; in assay [14] it was 22.4% and 1.32%; in assay [15] it was 80.5% and 57%; in [17], 43.8% and 25.2%; in assay [19], 77.2% and 77.9%; in assay [20] it was 55.4% and 55.7%.

As to `Fc1cccc(COc2ccc(Nc3ncncc3C#Cc3ccccc3)cc2Cl)c1`, the inhibition in assay [1] stood at 6.87%; in assay [2], 1.28%; in assay [3], 1.92%; in assay [4] it was 23.9%; in assay [5] it was 72.5%; in assay [6], 3.93%. The inhibition in [7] was 21.7%; in assay [8], 16.6%; in assay [9], 30.2%; in [10] it was 3.89%; in [11], 3.85%; in assay [12], 3.98%. Besides, the inhibition in [13] stood at 5.02%; in assay [14] it was 4.2%; in assay [15] it was 0.3%; in assay [16], 4.46%; in assay [17], 4.68%; in assay [18], 9.27%. For the same compound, the inhibition is 13.1% in [19] and 8.04% in [20].

With `CS(=O)(=O)CCNCc1ccc(-c2ccc3ncnc(Nc4ccc(OCc5ccccc5)cc4)c3c2)o1`, the inhibition in assay [1] was determined as 9.28%; in [2], 1.74%; in assay [3] it was 2.07%; in [4], 83.8%; in assay [5] it was 94.1%; in assay [6], 31.4%. Moreover, the inhibition in assay [7] turned out to be 71.2%; in assay [8], 33%; in [9], 55.7%; in [10], 4.15%; in [11] it was 12.4%; in assay [12] it was 0.12%. Also, the inhibition in assay [13] was determined as 4.35%; in assay [14], 1.77%; in [15], 1.18%; in assay [16], 5.21%; in [17], 5.62%; in assay [18], 9.98%. The inhibition stood at 11.5% in [19] and 6.07% in assay [20].

Take `COc1ccc2ncn(-c3cc(O[C@H](C)c4ccccc4C(F)(F)F)c(C(N)=O)s3)c2c1`: the inhibition was -2.18% in [1]; -0.82% in assay [2]; -2.22% in assay [3]; 0.37% in assay [4]; 2.93% in assay [5]; -1.19% in assay [6]. Moreover, the inhibition in assay [7] is 1.03%; in [8], -0.87%; in assay [9], 0.54%; in assay [10] it was -1.45%; in assay [11], -1.39%; in [12], -1.39%. Further, the inhibition is -0.48% in [13]; -3.1% in assay [14]; -4.03% in [15]; 0.39% in [16]; 2.63% in assay [17]; 0.27% in assay [18]. For the same compound, the figures for the inhibition in assay [19] and in assay [20] were 0.47% and 1.25%, respectively.

Turning to `CCN1CCC(C(=O)Nc2n[nH]c3nnc(-c4cccc(F)c4F)cc23)CC1`, the inhibition in assay [1] is -0.26%; in [2], 1.13%; in [3], 1.17%; in assay [4], 1.21%; in assay [5], 2.27%; in [6] it was -0.75%. Moreover, the inhibition in assay [7] was 1.38%; in assay [8], -0.05%; in [9], -0.76%; in [10] it was -1.59%; in assay [11], 0.18%; in assay [12] it was 0.75%. Moreover, the inhibition in [13] is -1.85%; in [14], -3.74%; in assay [15] it was -3.34%; in assay [16], -0.58%; in [17], -0.43%; in [18], -1.7%. Moreover, the figures for the inhibition in assay [19] and in [20] were -0.26% and 0.41%, respectively.

Regarding `CC1=C(C(=O)Nc2ccc3[nH]nc(C)c3c2)C(c2ccc(C(F)(F)F)cc2)CC(=O)N1` (stereo not drawn), the inhibition is 5.65% in [1]; 3.33% in [2]; 1.65% in assay [3]; 2.76% in assay [4]; 5.52% in assay [5]; 4.19% in assay [6]. Further, the inhibition was 1.96% in [7]; 1.79% in assay [8]; 1.92% in [9]; 2.05% in assay [10]; -0.09% in assay [11]; 3.65% in assay [12]. Further, the inhibition in assay [13] was -0.97%; in [14], 2.9%; in assay [15], 2.18%; in assay [16] it was 2.71%; in assay [17], 2.28%; in assay [18] it was 5.51%. Also, the results for the inhibition in [19] and in assay [20] were 5.67% and 5.5%, respectively.

In general, inhibition refers to the drop in the measured response relative to a control, in per cent.
